Results taken from PubChem BioAssay (NCI).
Values joined by “and” are separate entries in the source; they are usually repeats but may differ in a detail not shown here. Equal values may be shown once. This is part of a sample that, as a whole, favours compounds with a hit. Of some 83,000 tested, about 20% had one in any assay.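 Activity criterion: percent growth below 10, measured after cells in 96-well plates were exposed to a single compound concentration for 48 hours.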 Active and inactive are the calls of the source.

The molecules below were run on MDA-MB-468 breast (assay: NCI-60 one-dose screen, 48 h (100 = growth as untreated, 0 = no growth, -100 = all killed)). Settings: 10 µM unless noted.

Row | Structure (SMILES) | growth
1 | COc1cc(OC)c(/C=C/S(=O)(=O)Cc2cnc(OC)c(N)c2)c(OC)c1 | 23.6% (inactive)
2 | Cc1ncc(C(=O)Nc2ccc(CN3CCN(C)CC3)c(C(F)(F)F)c2)cc1C#Cc1cnc(N)c2ccc(C#N)cc12 | 48.2% (inactive)
3 | COc1cc(CNCCCN2C(=O)c3ccc4c5c(ccc(c35)C2=O)C(=O)N(CCCNCc2cc(OC)c(OC)c(OC)c2)C4=O)cc(OC)c1OC | -93.3% (active)
4 | CCNc1cc2c(cc1Br)-c1ccccc1C2=O | 50.2% (inactive)
5 | COc1ccc(S(=O)(=O)Nc2cc(/C=C\c3cc(OC)c(OC)c(OC)c3)cc(OC)c2OC)cc1OC | 25.5% (inactive)
6 | CCN(CC)c1ccc(/C=C/C2=[N+](C)c3ccccc3C2(C)C)cc1 | 20.4% (inactive)
7 | CCCn1c(=S)sc2c1nc(C)n1c(Nc3ccccc3)nnc21 | 51.5% (inactive)
8 | COc1cc(Oc2cc(-c3cccnc3)ccc2NC(=O)Nc2ccc(F)cc2F)cc(OC)c1OC | 97.7% (inactive)
9 | Fc1cccc(Oc2ccc(Nc3ncnc4ccc(OCCCN5CCOCC5)cc34)cc2Cl)c1 | -14.1% (active)
10 | O=S(=O)(Nc1ccccc1)C1CCCCC1 | 110% (inactive) and 107% (inactive)
11 | COc1ccc(C2=Cc3ccc(OC(C)=O)cc3OC2)cc1 | 67.4% (inactive)
12 | COc1ccc(/C=c2\sc3n(c2=O)C(c2cc(OC)c(OC)c(OC)c2)C=C(c2ccc(OC)c(OC)c2)N=3)cc1OC (stereo not given) | 105% (inactive)
13 | O=C1c2c(c3c4cc(Br)ccc4[nH]c3c3ccc4ccccc4c23)C(=O)N1CCO | 100% (inactive)
14 | COc1cc(/C=C/c2nnc(-c3cc(-c4ccccc4)n[nH]3)o2)cc(OC)c1OC | 101% (inactive)
15 | CCN(CC)CCCC(Nc1c2ccc(Cl)cc2nc2ccc(OC)cc12)c1ccc(Cl)cc1 (stereo not given) | -78.5% (active)
16 | O=C(NCCCN1CCCCC1)c1ccc(-c2nc3ccc4[nH]ncc4c3c3c2CCCC3)cc1 | 35.4% (inactive)
17 | Cc1cn(C2CC(F)C(CO)O2)c(=O)[nH]c1=O (stereo not given) | 90.7% (inactive)
18 | Cc1c(C(=O)N[C@H](CO)Cc2ccccc2)[nH]c2ccc(Cl)cc2c1=O | 95.5% (inactive)
19 | O=C(O)c1cc([N+](=O)[O-])ccc1Oc1ccccc1 | 101% (inactive)
20 | C=C(CNCCc1ccc(O)cc1)[C@@H]1CC[C@]2(CO)CC[C@]3(C)[C@H](CC[C@@H]4[C@@]5(C)CCC(N)C(C)(C)[C@@H]5CC[C@]43C)[C@@H]12 (stereo not given in full) | -88.4% (active)

Row | Structure (SMILES) | growth
21 | O=S(=O)(NCCCNc1cc(-c2cn(-c3ccccc3)nc2-c2cccc(O)c2)ccn1)c1cccc2ccccc12 | -18.4% (active)
22 | CC(=O)OC[C@@]12Oc3c(cccc3-c3ccc(O)c4c3O[C@]3(COC(C)=O)C(=C4O)C(=O)C[C@H](C)[C@@H]3OC(C)=O)C(O)=C1C(=O)C[C@H](C)[C@@H]2OC(C)=O | -30.2% (active)
23 | N#Cc1ccccc1Cn1c2nc(=N)c3ccccc3c-2nc2ccccc21 | 24.3% (inactive)
24 | CN[C@@H](C)C(=O)N[C@H]1CCS[C@H]2CC(C)(C)[C@@H](C(=O)N[C@H]3c4ccccc4C[C@H]3OCC#CC#CCO[C@@H]3Cc4ccccc4[C@@H]3NC(=O)[C@H]3N4C(=O)[C@@H](NC(=O)[C@H](C)NC)CCS[C@H]4CC3(C)C)N2C1=O | 19.3% (inactive)
25 | Nc1nc(SCC2(CCl)COC2)c2[nH]cnc2n1 | 108% (inactive)
26 | COc1ccc(C(=O)c2nc3ccccc3n2CC(=O)c2ccc(Cl)cc2)cc1 | 33.8% (inactive)
27 | CN(C)c1ccc(/C=N\NC(=O)c2ccc3nc(-c4ccc(Cl)cc4)[nH]c3c2)cc1 | 76.1% (inactive)
28 | CNCc1cccc2c1OCCOCCOCCNS(=O)(=O)c1ccc(cc1)-c1cnc(N)c(n1)C(=O)N2 | 35.6% (inactive)
29 | O=C(Nc1ccc(OCc2nnc(-c3ccccc3)o2)c(F)c1)Nc1ccc(Cl)c(Cl)c1 | 26.3% (inactive)
30 | O=C(CCCn1c2c(sc3ccccc32)c(=O)n2nnc(-c3ccccc3)c12)NCCc1cnc[nH]1 | -91% (active)
31 | N#Cc1c(N)c(C(=O)c2ccc3c(c2)OCCO3)n2c1CCCC2 | 35.5% (inactive)
32 | CCC1(C)OC(=O)NC1=O (stereo not given) | 107% (inactive)
33 | C=C1C(=O)O[C@H]2[C@H]1CC/C(COC(=O)NCc1ccc(OC)cc1)=C\CC[C@@]1(C)O[C@@H]21 | 27.7% (inactive)
34 | CC(=O)N1N=C(c2ccc(C(F)(F)F)c(F)c2)CC1c1[nH]c(C)c(C(=O)NCC(F)(F)F)c1C (stereo not given) | 78.5% (inactive)
35 | O=C(Nc1cccc(-n2cc(-c3ccncc3)c(-c3ccc(O)c(Cl)c3)n2)c1)c1ccc(N2CCOCC2)c(C(F)(F)F)c1 | 65.9% (inactive)
36 | COc1ccc(-n2sc(=O)n(Cc3ccc(COC(=O)C(C)c4ccc(CC(C)C)cc4)cc3)c2=O)cc1 (stereo not given) | -46.1% (active)
37 | O=[N+]([O-])c1ccc(NC(=S)NNC(=S)Nc2ccc(F)cc2)cc1 | 74.6% (inactive)
38 | CCCCN(CCCC)CCCCCCCCC(O)c1cc2ccccc2c2ccccc12 (stereo not given) | 29.1% (inactive)
39 | Cc1c(-c2csc(-n3nc(C(F)(F)F)cc3C(F)(F)F)n2)no[n+]1[O-] | 81.2% (inactive)
40 | CN1Cn2c(ccc2C(F)(F)F)C(=O)CS1(=O)=O | 115% (inactive)
